Experimental data reported in ChEMBL document CHEMBL1157539, “Thousands of chemical starting points for antimalarial lead identification” (Nature, 2010).

Test system: Plasmodium falciparum
Test: GSK_TCMDC: Inhibition of Plasmodium falciparum Dd2 in whole red blood cells, using parasite LDH activity as an index of growth. Test compounds present at 2uM
Assay type: functional

Structure (SMILES) | Inhibition [%]
O=C(Nc1ccc(Cl)cc1)N1CCN(C2CCCCC2)CC1 | 0
Cc1ccccc1CNc1noc(-c2c(-c3ccccc3)noc2C)n1 | 70
Clc1ccc(Nc2nc3ccc(Cl)cc3nc2Nc2ccc(Cl)cc2)cc1 | 99
N#Cc1cccc(Nc2cc(C(F)(F)F)nc(Nc3ccccc3)n2)c1.O=C(O)C(F)(F)F | 17
COc1cccc(Nc2nc(C)cc(NCc3ccc(-n4ccnc4)cc3)n2)c1 | 99
Cc1cc(=O)c(-c2ccc(Oc3cccc(Cl)c3)cc2)c(C)[nH]1 | 89
COc1ccc(-n2c(=O)c3c(n4c(SC(C)C)nnc24)-c2ccccc2CC32CCCCC2)cc1 | 15
N#Cc1cc([N+](=O)[O-])ccc1-n1nc(-c2cccc(Cl)c2)n(CC2CCCO2)c1=S (stereo not given) | 89
COc1cccc(C(NC(=O)c2ccccc2)c2ccc3cccnc3c2O)c1 (stereo not given) | 41
Cc1cc(Nc2ccc(O)cc2)nc2cc(O)ccc12.Cl | 9
Nc1ncc(-c2ccc3[nH]ccc3c2)c2ccc(-c3ccncc3)cc12 | 100
CC(C)C(=O)NC(c1ccc(Cl)cc1)c1ccc2cccnc2c1O (stereo not given) | 70
Cc1noc(-c2ccccc2)c1NC(=O)N1CCN(CCCCCCNC(=O)/C=C/c2ccc(Cl)c(Cl)c2)CC1 | 1
Cn1cnc(CCNC(=O)c2ccc(-c3ccc(-c4nc5cc(C(F)(F)F)ccc5[nH]4)s3)cc2)c1 | 99
CSCCCN1CCC(O)(c2ccc3oc(C(=O)Nc4ccc5sc(C)nc5c4)cc3c2)CC1 | 69
